Screening data deposited in PubChem by several laboratories.
This is a sample that favours compounds with a hit; in the whole collection about 1.6% have one here.
GC-A act: GC-A (human) enzyme activation; activation, % at 10 µM; hit rate 0.14% among 370,000; AID 1671463; P16066; HEK293 GC-A cells, cGMP TR-FRET, EC30 ANP; 0% at EC30 ANP, 100% saturating ANP; in the data active = activation above about 40%
NPR2 activator: GC-B (human) receptor activation; HEK293-GC-B cells, CNP EC30, cGMP TR-FRET; 0% at EC30 CNP, 100% saturating CNP; hit rate 0.11% among 370,000; activation, % at 10 µM;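 active = activation at 10 µM reaching about 35% in either raw or pattern-adjusted values, limit read from the data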
Efflux pump inh: antifungal efflux pump inhibition, Nile Red retention; S. cerevisiae Candida pump triplex; AID 485275; hit rate 0.44% among 330,000; inhibition, % at 10 µM;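 active = plate passing quality check with inhibition over a set limit, or well fluorescence over plate mean plus 4 SD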;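 also: Nile Red retained in pooled yeast measured as flow cytometry median fluorescence; higher means more Nile Red kept so more efflux inhibition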
NSD2 HMT inh: blocks human histone methyltransferase NSD2 | NSD2 peptide methylation, AlphaScreen, 120 min | inhibition, % at 12.5 µM | hit rate 0.54% among 310,000 | O96028; in the data active = inhibition above about 50%
Rce1 inhib: blocks yeast Ras-converting enzyme; Q03530; hit rate 0.27% among 290,000; yeast membranes, quenched prenylated peptide cleavage fluorescence; calls only;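 active = fall in fluorescence gain of 50% or more versus controls, with final raw signal at or below 3038400; inconclusive = same 50% fall but final raw signal above 3038400; inactive = fall in fluorescence gain under 50%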
V-ATPase pHluor: yeast V-ATPase proton transport regulation by pHLuorin; S. cerevisiae, pHLuorin cytosolic pH fluorescence; response, % at 10 µM; hit rate 0.37% among 350,000; AID 504577; in the data active = response mostly above about 7.3%, no sharp cut-off; inactive = mostly below about 5.4%; also: actives read high
AlphaScreen art: counter-screen for NSD2 inhibitors: AlphaScreen artifacts | AlphaScreen artifact counterscreen, preloaded methylated H4 peptide | hit rate 9.4% among 1,500 | AC35, µM (doses to about 10 µM) | shares compounds with NSD2 HMT inh; call rule not given here
Numbers stand for hits; 0 = inactive; ? = inconclusive; - = no result given.

SMILES	GC-A act	NPR2 activator	Efflux pump inh	NSD2 HMT inh	Rce1 inhib	V-ATPase pHluor	AlphaScreen art
COc1ccc(NC(=O)c2ccc(F)c(F)c2)c2ccccc12	0	0	0	53.6	0	0	0
Cn1c(=O)[nH]c2nnc(-c3ccc(Cl)c(Cl)c3)nc2c1=O	0	0	0	106.6	0	0	0
Cn1c(=O)[nH]c(=O)c2c1nc(N1CCNCC1)n2Cc1ccccc1	0	0	0	0	0	0	-
C/C=N/NC(=O)c1cc(Br)ccc1O	0	0	0	0	0	0	-
Nc1[nH]c(C(=O)c2ccccc2)c(-c2cccc3ccccc23)c1C(=O)c1c(-c2ccccc2)[nH]c2ccccc12	0	0	-	-	-	-	-
C=CCN1C(=O)[C@@H](CC(=O)NCCC(C)C)[C@]2(C(=O)OCC)CCCCC/C=C/12	0	0	-	-	-	-	-
N#CC(C#N)=Cc1cccn1-c1ccc(C(=O)O)cc1	0	0	0	99.7	0	0	0
O=C(CC1SC2=NCCN2C1=O)Nc1ccccc1 (stereo not given)	0	0	0	115.2	0	0	0
CCOCCCNC1=C(Cl)C(=O)c2ccccc2C1=O	0	0	0	81.0	0	0	0
COc1cccc(-c2nc(C(N)=O)c3[nH]c(=O)n(-c4ccccc4)c3n2)c1OC	0	0	0	-	0	0	-
COc1ccccc1C(=O)NC(=S)Nc1ccc2[nH]c(=O)[nH]c2c1	0	0	0	0	0	0	-
O=C1C(Cl)=C(NCCN2CCOCC2)C(=O)c2ccccc21	0	0	0	101.3	0	0	0
NC(=O)c1nsc(C(=O)N(c2ccccc2)C(C(=O)NCC2CCCO2)c2ccc3ncccc3c2)c1N (stereo not given)	0	0	0	59	-	0	0
COCCN(C(=O)CCC(=O)Nc1ccccn1)C(C(=O)NC(C)C)c1ccc(C)cc1 (stereo not given)	0	0	0	60	0	0	0
CN(C(=O)CCn1nnc(-c2cccs2)n1)C1CCCCC1	0	0	-	0	-	-	-
Cc1cc(=O)oc(C)c1C(=O)OCC(=O)c1ccc2ccccc2c1	0	0	0	0	0	0	-
COc1ccc(OC)c(S(=O)(=O)N2CCC(C(=O)N3CCN(C4CCCCC4)CC3)CC2)c1	0	0	-	0	-	-	-
Cc1cccc(N2NC(=O)/C(=C/c3ccc(-c4ccc(Cl)c(C(=O)O)c4)o3)C2=O)c1	0	0	-	76.3	0	0	0
C#Cc1cccc(OC[C@@H](O)CN2CCC(C(O)(c3ccccc3)c3ccccc3)CC2)c1	0	0	-	-	-	-	-
Nc1nonc1C(=O)NCCNC(=O)c1ccccc1F	0	0	0	66.6	0	0	0
COc1ccc(-n2c(SCC(=O)NNC(=S)Nc3ccccc3)nc3ccccc3c2=O)cc1	0	0	-	0	-	-	-
COc1ccc(O)c(CN2CCC(n3nccc3NC(=O)CCOc3ccccc3)CC2)c1	0	0	0	0	0	0	-
CN(C)c1ccc2cc(S(=O)(=O)O)cc(O)c2c1	0	0	-	62.9	-	0	0.971µM
C=CCn1c(N)c(C(=O)NCC2CCCO2)c2nc3ccccc3nc21 (stereo not given)	0	0	0	99	0	0	0
COc1ccc(/C=N/NC(=O)c2cc(O)c(O)c(O)c2)cc1Cn1cc([N+](=O)[O-])cn1	0	0	-	73	0	0	8.6µM
SMILES	GC-A act	NPR2 activator	Efflux pump inh	NSD2 HMT inh	Rce1 inhib	V-ATPase pHluor	AlphaScreen art
CCN(CC)CCCN1CC(O)=C(c2nc3ccccc3s2)C1=N	0	0	0	0	0	0	-
CCNCCC(CCC(C)C)c1ccc2c(c1)OCO2 (stereo not given)	0	0	0	57	0	0	0
Cc1cccc(C)c1NC(=S)N(CCCN1CCN(C)CC1)Cc1cccs1	0	0	0	74.7	0	0	0
CC1=C(C(=O)N2CCOCC2)C(c2c(C)cc(C)cc2C)NC(=S)N1 (stereo not given)	0	0	0	0	0	0	-
COc1ccccc1N1CCN(C2CCN(C(=O)c3cccc(F)c3)CC2)CC1	0	0	0	59.0	0	0	0
Cc1ccccc1-c1noc(C23CC4CC(CC(C4)C2)C3)n1	0	0	0	63	0	0	0
Oc1ccccc1N=Nc1ccccc1O	0	0	-	0	0	0	-
CNCCCOc1cccc(OC(C)C)c1	0	0	0	92	0	0	0
Cc1cccc(-c2cccc3c4c([nH]c23)[C@@H]2C[C@H](N(C)C(=O)OCc3ccccc3)[C@H]([C@H](C)O)CN2CC4)c1	0	0	-	-	-	-	-
C=CCn1c(SCC(=O)N2CCN(c3ccccc3)CC2)nnc1-c1ccco1	0	0	0	84.4	0	0	0
N=C1SCC(=O)N1c1ncc(Cc2cccc(Cl)c2)s1	0	0	-	80	0	0	0
Cc1nnc(SCC(=O)NNC(=O)c2ccc(Cl)cc2)s1	0	0	0	0	0	0	-
O=C(CNCc1ccc(Cl)cc1)N1CCc2ccccc2C1	0	0	0	0	0	0	-
CCN(CC)c1ccc(C=Nn2c(-c3ccc(F)cc3)n[nH]c2=S)c(O)c1	0	0	-	0	-	-	-
CN(C)c1ccc2c(O)cc(=O)n(C)c2c1	0	0	0	0	0	0	-
Cc1ccc(N2CCOCC2)c2c1C(=O)c1ccccc1C2=O	0	0	0	57	0	0	4.3µM
c1cncc(-c2noc(C34CC5CC(CC(C5)C3)C4)n2)c1	0	0	0	0	0	0	-
Cc1ccc(NC(=O)CN2C(=O)N/C(=C\c3cccn3-c3cccc(C(=O)O)c3)C2=O)cc1	-	-	-	0	0	0	-
O=C(NC(=S)Nc1cccc2ncccc12)c1ccco1	0	0	0	0	0	0	-
COC(=O)C(C)(C)NC(=O)c1cccs1	0	0	0	124	0	0	0
COc1ccc(CCNc2c([N+](=O)[O-])ncn2C)cc1OC	0	0	0	61	0	0	0
Cn1c(-c2cc3c(C(F)(F)F)nn(C)c3s2)n[nH]c1=S	0	0	0	0	0	0	-
CCc1ccc(N(CC(=O)NCc2ccc3c(c2)OCO3)C(=O)c2csnn2)cc1	0	0	0	60.4	-	0	0
Cc1nc(C)c(C(=O)Nc2ncc([N+](=O)[O-])s2)o1	0	0	0	50	0	0	0
O=C(c1coc(=O)c(Br)c1)N1CCOCC1	0	0	-	141	0	0	0
COc1ccc(N(C(=O)c2snc(C(N)=O)c2N)C(C(=O)NC2CCCC2)c2ccc(F)cc2)c(OC)c1 (stereo not given)	0	0	0	0	0	0	-
O=[N+]([O-])c1cc2ncccc2c2ncccc12	0	0	-	56	-	0	0
CCCC(C)NC(=O)CC1Oc2ccccc2NC1=O (stereo not given)	0	0	-	0	-	-	-
